Sampled rows, rich in hits. Any-hit rate of the full collection: about 1.3%.
Mtb hypoxia inh = Mtb hypoxia fluorescent reporter inhibition. M. tuberculosis hypoxia-regulated fluorescent reporter, fluorescence. fluorescence inhibition, % (concentration not given with the values). 300,000 compounds, 0.1% hits. AID 1159583; in the data active = fluorescence inhibition mostly above about 23%, no sharp cut-off; inactive = mostly below about 17%
PriA SSB inh = K. pneumoniae PriA-SSBct interaction inhibition. AlphaScreen SSBct-PriA binding, biotinylated peptide. inhibition, % at 33 µM. 430,000 compounds, 0.6% hits; in the data active = inhibition mostly above about 37%, no sharp cut-off; inactive = mostly below about 20%;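 also: plate controls were negative control peptide for no effect and reference peptide for full effect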
3CLpro inhibitor = SARS-CoV 3CLpro protease inhibition; recombinant SARS-CoV 3CLpro, quenched FRET peptide cleavage; inhibition, % at 6 µM; 290,000 compounds, 0.14% hits; AID 1706; in the data active = inhibition above about 12%
VHR inh abs = blocks human VHR1 dual specificity phosphatase; 290,000 compounds, 0.52% hits; recombinant VHR phosphatase, pNPP absorbance; inhibition, % at 13.3 µM; P51452; in the data active = inhibition above about 50%
Target sequence (P51452 whole entry, looked up): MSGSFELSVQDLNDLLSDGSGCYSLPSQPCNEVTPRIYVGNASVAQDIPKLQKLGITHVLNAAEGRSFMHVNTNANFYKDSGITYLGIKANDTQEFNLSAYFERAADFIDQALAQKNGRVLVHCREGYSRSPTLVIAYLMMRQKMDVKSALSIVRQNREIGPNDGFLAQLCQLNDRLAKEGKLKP
CCHF vOTU inh-1 = blocks the CCHF virus ovarian tumor domain protease | inhibition, % at 11.5 µM | CCHFV vOTU protease, Pep-AMC fluorescence | 370,000 compounds, 0.55% hits; also: 0% = vehicle wells with enzyme and 100% = no enzyme wells
CCHF vOTU inh-2 = CCHFV vOTU protease inhibition, confirmation; shares compounds with CCHF vOTU inh-1; 1,900 compounds, 17% hits; Recombinant CCHFV vOTU, Pep-AMC fluorescence; inhibition, % at 11.5 µM
An asterisk follows results filed as active; i = inactive; nt = not tested or not shown. Rule as the data show it, unless noted: active = inhibition above about 30%; inactive = the rest.

SMILES	Mtb hypoxia inh	PriA SSB inh	3CLpro inhibitor	VHR inh abs	CCHF vOTU inh-1	CCHF vOTU inh-2
Nc1cccc(Nc2ccccc2)c1	7	11	-1	38	9	nt
CCCCn1c(N)c(N(CC)C(=O)c2ccccc2F)c(=O)[nH]c1=O	15	-12	0	2	33*	-11
COc1ccc(CCNC(=O)c2cc(Cl)nc3ccccc23)cc1	6	1	-3	-20	-8	nt
O=C(Cc1c(F)cccc1Cl)NCCn1nc(-n2ccnc2)ccc1=O	nt	-5	nt	nt	nt	nt
COc1ccc(NS(=O)(=O)c2cc(NC(=O)c3ccc(=O)[nH]n3)ccc2C)cc1	13	1	nt	nt	31*	-10
CC(NS(=O)(=O)/C=C/c1ccccc1)C(=O)O (stereo not given)	-5	-9	1	6	32*	-15
CC(C)(C)c1ccccc1NC(=O)Nc1nc(C(N)Cc2ccc(F)cc2)cs1 (stereo not given)	nt	nt	nt	nt	30*	-23
CCc1ccc(S(=O)(=O)N2CCN(c3ccc(-c4ccc(Cl)cc4)nn3)CC2)s1	nt	7	nt	nt	nt	nt
CCn1nc(/C=C/c2ccccc2)nc2c(=O)n(C)c(=O)nc1-2	16	3	5	nt	124*	107*
CCOc1ccc(NS(=O)(=O)c2ccc(-c3cnc(C4CC4)o3)cc2)cc1	-2	3	7	27	30*	-16
COc1ccc(/C=C2\C(=O)NC(=O)c3ccccc32)cc1OC	nt	21	nt	nt	108*	103*
Nc1cc2cccnc2cc1Cl	14	0	nt	nt	39*	8
COC(=O)CCC(=O)OC1(C)C(=O)C2=CN(C(CO)CO)C(c3ccc(OC)cc3)=CC2=C(Br)C1=O (stereo not given)	nt	nt	nt	4	31*	18
OCCN(Cc1ccccc1)CC(O)COc1ccc(-c2ccccc2)cc1 (stereo not given)	11	-7	5	26	30*	-12
CCc1nnc(N/N=C\c2ccc(OC(C)=O)c(OC)c2)n1N	nt	nt	-5	-6	66*	-6
COC(=O)C1=C(C)N(Cc2ccccc2C(F)(F)F)C(=NCc2ccc(C(F)(F)F)cc2)NC1c1cccc(Cl)c1 (stereo not given)	nt	nt	nt	nt	36*	-5
CCNC1=C(Cl)C(=O)c2ccccc2C1=O	-6	21	1	-2	53*	48*
CN(C)c1ccc(-c2[nH][nH]c(=O)c2NC(=O)c2ccc3ccccc3n2)cc1	nt	nt	nt	nt	105*	-11
Fc1cccc(Cc2c(-c3ccco3)nc3c(Cl)cc(C(F)(F)F)cn23)c1	nt	nt	nt	nt	31*	-4
Cn1ncc2c(N3CCCCC3)nc(NCc3ccccc3)nc21	nt	-3	nt	nt	nt	nt
CC[C@H](C)n1c(C)c(C)n2c3c(=O)n(CC(N)=O)c(=O)n(C)c3nc12	nt	-7	nt	nt	nt	nt
CCc1nnc(N/N=C/c2cc(Br)c(O)cc2O)n1N	nt	nt	1	5	96*	14
O=C(Nc1ccc(NC(=O)C2CCCCC2)nc1)c1ccco1	1	-13	-1	14	-8	nt
CC1=C(N2CC2)C(=O)C(CO)=C(N2CC2)C1=O	nt	-20	nt	nt	35*	5
CC(C)C(=O)Nc1nsc(-c2ccc(Cl)cc2)n1	nt	0	nt	nt	nt	nt
SMILES	Mtb hypoxia inh	PriA SSB inh	3CLpro inhibitor	VHR inh abs	CCHF vOTU inh-1	CCHF vOTU inh-2
CN(C)c1ccc(NC(=O)COC(=O)c2cc(=O)c3ccccc3o2)cc1	-3	3	7	-2	35*	-15
COc1cc(CN2CCCCCC2)cc(OC)c1O	8	7	-7	48	-13	nt
COc1cccc2cc(C(=O)N3CCN(c4cc(C(F)(F)F)ncn4)CC3)oc12	nt	-7	nt	nt	nt	nt
O=C1Cc2ccccc2C(=O)N1	nt	nt	nt	nt	116*	94*
COc1ccc(/C=N/Nc2nncn2N)cc1Br	nt	nt	1	2	91*	4
O=C1C(=NO)CCc2ccccc21	nt	2	nt	nt	69*	82*
Cc1ccc2c(c1)c(=O)c1c3n2CCN(C(=O)CCl)C3CC1 (stereo not given)	nt	0	-1	12	51*	19
Cc1c(C(=O)c2ccc(Cl)cc2)oc2cc(NC(=O)c3ccccc3Br)ccc12	nt	-4	nt	nt	nt	nt
O=C(NC[C@@](O)(c1ccccc1)C1CC1)Nc1ccccc1C(F)(F)F	nt	-9	nt	nt	nt	nt
CCC(CO)Oc1cc(NCc2ccc(C)c(C)c2)c2ncn(C(C)C)c2c1 (stereo not given)	19	36	nt	nt	12	nt
CCCc1nnc(SCC(=O)Nc2nc(-c3ccccc3)cs2)n1-n1cccc1	nt	11	nt	nt	nt	nt
Cc1ccc(/C=C/S(=O)(=O)NCCn2nc(-c3ccco3)n(C3CC3)c2=O)cc1	nt	-20	nt	nt	nt	nt
CCCCc1ccc(Nc2nc(Nc3ccc(C)c(C)c3)nc(N3CCOCC3)n2)cc1	nt	-7	nt	nt	nt	nt
C=C1CCN(c2ccc(C(=O)NCc3ccccc3)cc2[N+](=O)[O-])CC1	7	13	5	9	10	nt
COc1cccc(OC)c1C(=O)NCc1sc2nc(-c3ccc(F)cc3)cn2c1C	nt	-10	nt	nt	nt	nt
CCOC(=O)c1ccc2nc(Nc3nc4ccc(OC)cc4s3)sc2c1	nt	-5	nt	nt	nt	nt
O=C1CC(c2nc(-c3ccncc3)no2)CN1c1ccc2c(c1)OCO2 (stereo not given)	nt	10	nt	nt	nt	nt
O=C(CSCc1ccc(Cl)cc1)Nc1ccc(-c2nnc(-c3ccccc3)o2)cc1	nt	-8	-3	14	32*	-16
CNC(=O)CSc1nnc2[nH]c(=O)cc(C(C)(C)C)n12	nt	-6	nt	nt	nt	nt
Cc1cc(C)n2nc(N)c(N=Nc3ccc4c(c3)OCO4)c2n1	-1	6	-1	8	-4	nt
O=C1/C(=N\S(=O)(=O)c2cccs2)C([n+]2ccccc2)=C([O-])c2ccccc21	-4	nt	4	23	49*	89*
COc1cc(C(C)=O)ccc1OCC(O)CN(CCO)Cc1ccccc1 (stereo not given)	12	-2	4	22	2	nt
CCCCOC(=O)c1ccc(NC(=O)/C(C#N)=C/c2cn(Cc3ccccc3)c3ccccc23)cc1	nt	6	nt	nt	nt	nt
O=C(COC(=O)c1ncc(Cl)c(Cl)c1Cl)Nc1ccccc1OC(F)F	-6	-20	-1	-11	19	nt
CCc1nnc(N/N=C/c2ccc(O)c(OC)c2)n1N	nt	nt	-2	0	77*	-2
CCN1c2ccccc2N(C)C1(C)c1ccccc1 (stereo not given)	nt	36	5	26	nt	nt
COC(=O)/C=C1\OCc2cc(OC)c(OC)cc21	nt	nt	nt	nt	37*	1
COc1cccc(NS(=O)(=O)c2ccc3c(c2)C2C=CCC2C(c2ccc(C(=O)O)cc2)N3)c1 (stereo not given)	10	25	-2	15	41*	24
Brc1ccc(-c2nnc3sc(CN4CCN(C(c5ccccc5)c5ccccc5)CC4)cn23)cc1	nt	-17	nt	nt	nt	nt
Cc1ccc2nsnc2c1NC(=S)NC(=O)c1ccco1	2	2	-5	-7	59*	-10

Screening results as filed in PubChem BioAssay.
